Measurements: PubChem BioAssay (NCATS)
Where “and” joins values, the source holds several entries; their conditions need not be identical. Identical values can stand only once. Records with an inconclusive call do not appear. Calls of active or inactive are those of the source. Unless noted, the call rests on the fitted dose curve; in most records, active means well fitted curve in either direction with a large enough effect (not every such curve was filed as active); inconclusive means small, poorly fitted or top-dose-only effect, or another doubt; inactive means flat fitted curve, though single readings scatter.

Key:
[1] = molecular target: Lysosomal acid glucosylceramidase (Homo sapiens) (UniProt P04062); assay: Glucocerebrosidase-p2 (AID 348; in the data active means potency below about 10 µM; further: potency means the concentration at half of the fitted maximal effect); details: purified GBA, blue fluorogenic substrate, 40 min
Chain of Lysosomal acid glucosylceramidase (Homo sapiens) (P04062 whole entry, looked up): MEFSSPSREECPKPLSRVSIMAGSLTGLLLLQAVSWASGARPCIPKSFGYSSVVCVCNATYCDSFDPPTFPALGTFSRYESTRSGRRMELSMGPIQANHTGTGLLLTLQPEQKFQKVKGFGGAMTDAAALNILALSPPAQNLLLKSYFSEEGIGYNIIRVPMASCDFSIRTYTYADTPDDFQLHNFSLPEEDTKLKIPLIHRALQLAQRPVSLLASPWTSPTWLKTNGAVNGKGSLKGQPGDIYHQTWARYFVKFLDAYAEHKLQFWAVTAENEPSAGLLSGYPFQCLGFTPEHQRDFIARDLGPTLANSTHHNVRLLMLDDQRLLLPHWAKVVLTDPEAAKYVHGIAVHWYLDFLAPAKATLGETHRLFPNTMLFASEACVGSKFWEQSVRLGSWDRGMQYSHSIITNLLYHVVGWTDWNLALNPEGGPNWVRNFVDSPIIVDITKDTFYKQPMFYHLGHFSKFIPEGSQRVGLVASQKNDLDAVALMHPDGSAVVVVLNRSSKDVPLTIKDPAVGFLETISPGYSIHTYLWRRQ
Procedure, shortened: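 Normal human glucocerebrosidase (0.2 nM) with blue fluorogenic substrate (80 uM final) in citrate/phosphate pH 5.9 with 10mM sodium taurocholate, 0.01% tween-20; 40 min RT, NaOH/glycine stop; fluorescence Ex 365/Em 440; AC50 from a titration from 0.6 nM upwards.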

[2] = Stat Signaling Pathway (AID 446); details: ME-180 SIE beta-lactamase reporter, IL-6 stimulated, 5 h;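 further: ME-180 cervical cancer cells given 40 pM IL-6 alongside compound; SIE-controlled beta-lactamase reporter measured as 460/530 nm FRET emission ratio; on the % scale 0 is the no-effect control and ±100 the full control effect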
Procedure, shortened: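 Compound effects on IL-6-induced STAT reporter activity were measured in ME-180 cells. After overnight culture, cells were co-treated with 40 pM IL-6 for 5 hrs before beta-lactamase substrate loading at room temperature.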

[3] = molecular target: Glucocorticoid receptor (Homo sapiens) (UniProt P04150); assay: GR-GFP Redistribution (AID 450;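 active means compounds whose dose series gives a full or clear partial fitted curve of increased nuclear translocation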; further: potency means the concentration at half of the fitted maximal effect); details: U2OS GR-GFP nuclear translocation, laser cytometry, 2 h
Chain of Glucocorticoid receptor (Homo sapiens) (P04150 whole entry, looked up, the tested form may be a part): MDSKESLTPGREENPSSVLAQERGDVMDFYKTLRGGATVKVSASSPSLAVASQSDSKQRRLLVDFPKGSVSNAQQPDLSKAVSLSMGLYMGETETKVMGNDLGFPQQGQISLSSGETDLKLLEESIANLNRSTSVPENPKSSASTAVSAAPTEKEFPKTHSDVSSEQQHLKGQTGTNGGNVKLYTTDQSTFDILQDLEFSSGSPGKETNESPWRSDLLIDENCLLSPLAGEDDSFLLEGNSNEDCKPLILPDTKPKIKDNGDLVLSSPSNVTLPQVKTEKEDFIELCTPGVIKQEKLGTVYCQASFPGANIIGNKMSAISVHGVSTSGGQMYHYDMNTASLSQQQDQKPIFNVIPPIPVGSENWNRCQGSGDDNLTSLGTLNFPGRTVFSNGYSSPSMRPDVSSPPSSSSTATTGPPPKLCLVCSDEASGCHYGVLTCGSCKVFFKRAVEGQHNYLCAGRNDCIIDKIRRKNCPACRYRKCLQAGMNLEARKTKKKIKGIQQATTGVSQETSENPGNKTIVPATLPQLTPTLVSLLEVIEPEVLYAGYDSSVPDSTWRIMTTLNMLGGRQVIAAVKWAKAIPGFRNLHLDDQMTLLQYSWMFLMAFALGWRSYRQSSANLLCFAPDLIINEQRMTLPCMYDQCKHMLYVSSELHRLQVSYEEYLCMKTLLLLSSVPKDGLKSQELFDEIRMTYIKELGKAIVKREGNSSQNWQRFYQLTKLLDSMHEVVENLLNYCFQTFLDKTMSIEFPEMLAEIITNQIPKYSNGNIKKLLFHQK

[4] = molecular target: Glucocorticoid receptor (Homo sapiens) (UniProt P04150); assay: GR-EFC Redistribution (AID 451; calls by dose curve; further: potency means the concentration at half of the fitted maximal effect); details: CHO-K1 GR-EFC translocation, beta-gal luminescence, 2 h
Procedure, shortened: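 CHO-K1 cells expressing nuclear EA and GR-ED fragments of b-gal; compounds titrated up to 46 uM final, 2 h at 37 C. GR nuclear translocation read as complemented b-gal luminescence after 1 h RT detection.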

[5] = molecular target: Mitogen-activated protein kinase 10 (Mus musculus) (UniProt Q61831); assay: JNK3 AlphaScreen Assay (AID 530); details: JNK3 lysate, c-Jun phosphorylation; series mostly up to 11.4 µM;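 further: kinase came from lysate of stimulated human HepG2 cells; signal reports phosphorylation of biotinylated GST-cJun 1-79 at Ser73 with 10 µM ATP; on the % scale 0 is the no-effect control and ±100 the full control effect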
Procedure, shortened: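 HepG2 lysate (IL-1b/TNFa pre-activated) + biotin-GST-cJun 1-79 + anti-pSer73 cJun; cpd titration, 15 min RT; ATP 10 uM start; Tris pH 7.6, MgCl2, DTT, vanadate; beads in EDTA buffer; AlphaScreen.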

[6] = molecular target: 3',5'-cyclic-AMP phosphodiesterase 4B (Homo sapiens) (UniProt Q07343); assay: qHTS Assay for Inhibitors of PDE-IV (AID 607; active means well fitted activation curve with a large enough effect in the main read-out, with a control signal flat, not every such curve was filed as active; further: % of control where 0% means no effect); details: HEK293 ACTOne CNG channel cells, membrane potential fluorescence; series mostly up to 22.9 µM
Chain of 3',5'-cyclic-AMP phosphodiesterase 4B (Homo sapiens) (Q07343 whole entry, looked up): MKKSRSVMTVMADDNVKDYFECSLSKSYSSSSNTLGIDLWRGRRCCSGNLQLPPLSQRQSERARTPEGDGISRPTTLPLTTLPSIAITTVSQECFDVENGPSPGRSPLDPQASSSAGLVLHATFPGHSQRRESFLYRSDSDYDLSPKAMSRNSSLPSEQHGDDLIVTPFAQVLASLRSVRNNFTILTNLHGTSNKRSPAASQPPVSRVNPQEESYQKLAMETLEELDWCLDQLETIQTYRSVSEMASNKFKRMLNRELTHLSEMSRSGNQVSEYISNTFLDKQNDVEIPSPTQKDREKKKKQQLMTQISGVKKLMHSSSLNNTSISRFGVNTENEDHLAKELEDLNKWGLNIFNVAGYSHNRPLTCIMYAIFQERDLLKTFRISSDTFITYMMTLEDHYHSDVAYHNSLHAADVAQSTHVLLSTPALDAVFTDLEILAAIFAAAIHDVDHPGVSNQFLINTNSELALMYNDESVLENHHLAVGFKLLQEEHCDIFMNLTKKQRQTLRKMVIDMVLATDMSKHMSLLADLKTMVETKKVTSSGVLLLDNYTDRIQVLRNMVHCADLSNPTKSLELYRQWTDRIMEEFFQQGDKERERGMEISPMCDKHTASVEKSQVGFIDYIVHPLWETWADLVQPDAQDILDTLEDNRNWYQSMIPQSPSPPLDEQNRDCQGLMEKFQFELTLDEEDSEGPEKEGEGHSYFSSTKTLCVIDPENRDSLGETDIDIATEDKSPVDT
Procedure, shortened: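 ACTOne HEK293 cells carry a modified cAMP-gated CNG channel and express endogenous PDE4; plated 1000 cells/well, compounds up to 22.9 uM final. Membrane-potential dye fluorescence (ex 535/em 590) was read; parental cells received 10 uM forskolin + 100 uM RO 20-1724.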

[7] = AP1 Signaling Pathway (AID 357); details: ME-180 AP-1-bla reporter, EGF-induced, beta-lactamase ratio, 5 h;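 further: ME-180 reporter cells stimulated with EGF at its EC50 level; on the % scale 0 is the no-effect control and ±100 the full control effect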
Procedure, shortened: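 A ratiometric CCF4 readout (405 nm excitation; 460 and 530 nm emission) quantified AP-1-driven beta-lactamase in ME-180 cells after 5 h with compound and EC50 EGF; AC50 values were derived for activators and inhibitors.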

[8] = NFAT Signaling Pathway (AID 444); details: Jurkat NFAT-bla M1, carbachol, beta-lactamase ratio, 5 h;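 further: carbachol stimulus at about its EC50 of 1 µM final; on the % scale 0 is the no-effect control and ±100 the full control effect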
Procedure, shortened: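 Jurkat cells with NFAT-driven β-lactamase reporter and co-expressed M1 receptor, stimulated with carbachol (final 1 uM, ~EC50), compound titration, 5 h at 37 °C. CCF4 loaded 1 h at RT; 460/530 nm ratio gave %activity and AC50.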

[9] = molecular target: ATP-dependent 6-phosphofructokinase (Trypanosoma brucei brucei) (UniProt O15648); assay: qHTS Assay to Find Inhibitors of T. brucei phosphofructokinase: hit validation (AID 492961; active means well fitted curve in the direction sought with a large enough effect; an effect the other way counts as inactive or inconclusive); details: T. brucei PFK, ADP-Glo luminescence; series mostly up to 51.4 µM
Chain of ATP-dependent 6-phosphofructokinase (Trypanosoma brucei brucei) (O15648 whole entry, looked up): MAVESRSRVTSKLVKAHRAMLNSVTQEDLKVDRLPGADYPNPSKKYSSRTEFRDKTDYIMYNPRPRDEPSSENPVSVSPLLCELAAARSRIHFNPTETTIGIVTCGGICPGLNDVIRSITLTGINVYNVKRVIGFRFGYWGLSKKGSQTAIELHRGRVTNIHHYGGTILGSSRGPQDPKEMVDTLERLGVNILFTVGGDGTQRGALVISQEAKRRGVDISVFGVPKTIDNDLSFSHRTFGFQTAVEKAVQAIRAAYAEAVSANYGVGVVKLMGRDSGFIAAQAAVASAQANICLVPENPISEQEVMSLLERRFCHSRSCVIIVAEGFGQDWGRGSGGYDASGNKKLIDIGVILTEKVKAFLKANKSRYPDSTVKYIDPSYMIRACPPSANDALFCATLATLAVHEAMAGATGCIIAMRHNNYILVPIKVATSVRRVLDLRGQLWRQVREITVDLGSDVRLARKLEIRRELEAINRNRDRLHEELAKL
Procedure, shortened: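 Compounds titrated; %activity normalized to 0x and 1x enzyme controls, curve-fitted. Readout: ADP-Glo luminescence after 45 min room-temperature reaction of 1.25 nM PFK, 0.1 mM ATP, 0.5 mM F6P, pH 8.0.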

[10] = qHTS profiling for inhibitors of Plasmodium falciparum proliferation (AID 504749; active means well fitted curve in the direction sought with a large enough effect; an effect the other way counts as inactive or inconclusive;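 further: 0% = DMSO vehicle and full inhibition = artemisinin control; nearly all actives have a fitted effect of over 60% in size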); details: P. falciparum in erythrocytes, SYBR Green DNA, 72 h, at 28.7 µM (top of the series)
Procedure, shortened: (§1)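 SYBR Green fluorescence (ex 485 nm, em 535 nm) reports parasite DNA after 72 h compound exposure of infected red cells at 0.3% parasitemia, 2.5% hematocrit; signal normalized to 0.29 uM artemisinin and vehicle wells.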

[11] = test system: ATS189; assay: as above; details: P. falciparum in erythrocytes, SYBR Green DNA, 72 h; series mostly up to 28.7 µM
Procedure, shortened: as §1

[12] = test system: CP192; assay: as above; details: P. falciparum in erythrocytes, SYBR Green DNA, 72 h; series mostly up to 28.7 µM
Procedure, shortened: as §1

[13] = test system: CP201; assay: as above; details: P. falciparum in erythrocytes, SYBR Green DNA, 72 h; series mostly up to 28.7 µM
Procedure, shortened: as §1

[14] = test system: CP247; assay: as above; details: P. falciparum in erythrocytes, SYBR Green DNA, 72 h; series mostly up to 28.7 µM
Procedure, shortened: as §1

[15] = molecular target: Cytochrome P450 1A2 (Homo sapiens) (UniProt P05177); assay: p450-cyp1a2 (AID 410; calls by dose curve; further: potency means the concentration at half of the fitted maximal effect;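 on activity change, negative = inhibition: -100% = full effect of reference inhibitor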); details: recombinant CYP1A2, luciferin-ME demethylation, luminescence; series mostly up to 11.4 µM
Chain of Cytochrome P450 1A2 (Homo sapiens) (P05177 whole entry, looked up): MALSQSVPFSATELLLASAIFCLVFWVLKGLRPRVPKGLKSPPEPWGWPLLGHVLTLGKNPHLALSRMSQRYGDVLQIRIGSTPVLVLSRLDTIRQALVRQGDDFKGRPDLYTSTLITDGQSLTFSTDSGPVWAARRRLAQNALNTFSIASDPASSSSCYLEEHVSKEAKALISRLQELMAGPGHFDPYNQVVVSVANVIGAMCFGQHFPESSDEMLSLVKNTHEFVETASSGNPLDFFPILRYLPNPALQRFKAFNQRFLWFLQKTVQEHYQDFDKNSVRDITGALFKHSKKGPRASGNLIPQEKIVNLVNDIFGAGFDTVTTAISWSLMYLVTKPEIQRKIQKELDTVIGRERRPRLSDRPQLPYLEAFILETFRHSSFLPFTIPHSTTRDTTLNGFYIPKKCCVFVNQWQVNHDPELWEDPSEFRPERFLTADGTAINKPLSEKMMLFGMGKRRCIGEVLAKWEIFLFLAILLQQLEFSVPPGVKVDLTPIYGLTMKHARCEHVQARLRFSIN
Procedure, shortened: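 Read-out is luminescence from luciferin produced by CYP1A2 demethylation of Luciferin-ME (100uM, at Km). Detection reagent stopped the 60 min NADPH-dependent reaction; signals were normalized to 57 uM furafylline.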

[16] = qHTS Assay for Identification of Small Molecule Agonists for Hypoxia Response Element Signaling Pathway (AID 914; active means well fitted activation curve with a large enough effect in the signal ratio, with a control signal flat, not every such curve was filed as active; the % refers to the signal ratio; further: potency means the concentration at half of the fitted maximal effect; on activation: % of control where 0% means no effect); details: ME-180 HRE-bla reporter, beta-lactamase ratio, CoCl2, 17 h; activation: hits give high values
Procedure, shortened: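 ME-180 cells carrying an HRE-driven beta-lactamase reporter were treated with compounds in a titration series plus an EC50 level of CoCl2 for 17 h at 37 degrees Celsius; CCF4 readout as the 460nm/530nm ratio gave AC50 values.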

[17] = molecular target: Cytochrome P450 3A4 (Homo sapiens) (UniProt P08684); assay: qHTS Assay for Activators of Cytochrome P450 3A4 (AID 885; active means well fitted curve in the direction sought with a large enough effect; an effect the other way counts as inactive or inconclusive; further: nearly all actives have a fitted effect of over 65% in size); details: recombinant CYP3A4, Luciferin-PPXE luminescence, 60 min; series mostly up to 11.4 µM
Chain of Cytochrome P450 3A4 (Homo sapiens) (P08684 whole entry, looked up): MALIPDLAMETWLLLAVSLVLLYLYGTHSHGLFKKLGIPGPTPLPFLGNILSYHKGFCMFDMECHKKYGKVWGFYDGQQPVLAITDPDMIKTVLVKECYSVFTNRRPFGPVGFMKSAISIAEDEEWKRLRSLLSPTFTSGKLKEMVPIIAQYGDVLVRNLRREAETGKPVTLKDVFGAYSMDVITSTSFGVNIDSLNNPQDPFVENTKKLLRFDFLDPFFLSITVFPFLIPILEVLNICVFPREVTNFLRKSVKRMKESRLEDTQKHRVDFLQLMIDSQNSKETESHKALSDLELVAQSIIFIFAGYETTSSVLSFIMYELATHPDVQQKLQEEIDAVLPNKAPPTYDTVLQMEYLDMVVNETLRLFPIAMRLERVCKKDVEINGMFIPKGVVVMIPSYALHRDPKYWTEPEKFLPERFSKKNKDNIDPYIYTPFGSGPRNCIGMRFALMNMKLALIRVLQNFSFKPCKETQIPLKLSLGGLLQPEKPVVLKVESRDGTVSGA
Procedure, shortened: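 CYP3A4 activity: Luciferin-PPXE O-dealkylation, 25uM substrate, 200mM KPO4, RT throughout. Read-out is luciferase luminescence; higher values reflect activation.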

[18] = at 7.69 µM (top of the series) unless noted

CC(C)c1ccc(O)c(O)c(=O)c1 (tested in a mixture with another compound)
inactive: Potency [1] > 11.4 µM | activity, negative = inhibition [2, 18] 4.84% | Potency [3] > 46 µM | Potency [4] > 9.22 µM | Potency [5] | Potency [6]

COc1ncc2nc(-c3cc(F)cc(F)c3)c(=O)n(CCc3ccccc3)c2n1
inactive: Potency [1] > 11.4 µM | Potency [3] > 9.22 µM | Potency [4] > 46 µM | Potency [5]

CC(=O)N1CCN(c2ccc(OC[C@@H]3CO[C@@](Cn4ccnc4)(c4ccc(Cl)cc4Cl)O3)cc2)CC1
inactive: activity change, negative = inhibition ([7]; at 17.2 µM (top of the series)) -18.1% | activity change, negative = inhibition ([7]; at 38 µM (top of the series)) -10.5% | activity change, negative = inhibition ([8]; at 17.2 µM (top of the series)) -5.42% | activity change, negative = inhibition ([8]; at 38 µM (top of the series)) -20.5% | activity, negative = inhibition ([2]; at 17.2 µM (top of the series)) -12.7% | activity, negative = inhibition ([2]; at 38 µM (top of the series)) -11.9% | Potency [3] > 46 µM and > 20.6 µM | Potency [4] > 46 µM and > 20.6 µM | Potency [6] | outcome [9] | activity, negative = inhibition ([10]; parasite line A) -14.8% | activity, negative = inhibition ([10]; parasite line B) -14.2% | Potency [11] | Potency [12] | Potency [13] | Potency [14]

C[N+](C)(C)/N=C\c1ccc(O)c(O)c1
inactive: activity change, negative = inhibition [7, 18] 4.59% | activity change, negative = inhibition [8, 18] 8.29% | activity, negative = inhibition [2, 18] 3.02% | Potency [3] > 46 µM | Potency [4] > 9.22 µM | Potency [5] | Potency [6]
active: Potency [15] 10 µM

N#CCCn1c(=O)c(-c2ccccc2)nc2cnc(N3CCNCC3)nc21
inactive: Potency [1] > 11.4 µM | Potency [3] > 9.22 µM | Potency [4] > 46 µM | Potency [5] | Potency [6]
active: Potency [16] 3.16 µM

O=c1c(CCc2ccccc2)nc2cnc(Oc3ccccc3)nc2n1C[C@H]1CCCO1
inactive: Potency [1] > 11.4 µM | activity, negative = inhibition [2, 18] -18.9% | Potency [3] > 9.22 µM | Potency [4] > 46 µM | Potency [6] | Potency [17] | activation [16] -12.6%

NC(=O)c1ncn([C@@H]2O[C@@H](CO)[C@@H](O)[C@H]2O)n1
inactive: activity change, negative = inhibition [7, 18] 18.3% [at 38 µM] | Potency [15] | activity change, negative = inhibition [8, 18] 17% [at 38 µM] | activity, negative = inhibition [2, 18] -14.5% [at 38 µM] | Potency [3] > 46 µM | Potency [4] > 46 µM | Potency [5] | Potency [6]

C[N+]1(C)[C@@H]2CC(OC(=O)[C@@H](CO)c3ccccc3)C[C@@H]1[C@H]1O[C@H]12 (stereo partly specified)
inactive: Potency [1] > 11.4 µM | outcome [9] | activity, negative = inhibition ([10]; parasite line A) 5.68% | activity, negative = inhibition ([10]; parasite line B) -7.21% | Potency [11] | Potency [12] | Potency [13] | Potency [14]

NNC(=O)CNc1cccc(Br)c1
active: Potency [15] 0.501 µM
inactive: activity change, negative = inhibition [7, 18] -0.367% | activity change, negative = inhibition [8, 18] -6.61% | activity, negative = inhibition [2, 18] -6.81% | Potency [3] > 46 µM | Potency [4] > 9.22 µM | Potency [5] | Potency [6]

COc1cc2ccc([C@H](C)NCC#N)cc2cc1OC
inactive: activity change, negative = inhibition [7, 18] -11.4% | activity change, negative = inhibition [8, 18] 9.37% | activity, negative = inhibition [2, 18] -0.292% | Potency [3] > 46 µM | Potency [4] > 9.22 µM | Potency [5] | Potency [6]
active: Potency [15] 0.501 µM

COc1ncc2nc(-c3cc(F)cc(F)c3)c(=O)n(C3CC3)c2n1
active: Potency [15] 1.58 µM
inactive: activity change, negative = inhibition [7, 18] 5.87% | activity change, negative = inhibition [8, 18] -2% | activity, negative = inhibition [2, 18] -19.2% | Potency [3] > 9.22 µM | Potency [4] > 46 µM | Potency [5] | Potency [6]

O=C(O)/C(=C\c1ccccc1)c1ccccc1
inactive: activity change, negative = inhibition [7, 18] 3.72% | Potency [15] | activity change, negative = inhibition [8, 18] 1.44% | activity, negative = inhibition [2, 18] -0.514% | Potency [3] > 46 µM | Potency [4] > 9.22 µM | Potency [5] | Potency [6]

CN1[C@@H]2CC[C@H]1CC(OC(=O)[C@@H](CO)c1ccccc1)C2 (stereo partly specified)
active: activity change, negative = inhibition [8, 18] -38.1% [at 17.2 µM]
inactive: activity change, negative = inhibition ([7]; at 17.2 µM (top of the series)) -0.827% and 1.39% | activity change, negative = inhibition ([7]; at 38 µM (top of the series)) 10.7% and -6.14% | activity, negative = inhibition ([2]; at 17.2 µM (top of the series)) 10.3% and 3.29% | activity, negative = inhibition ([2]; at 38 µM (top of the series)) 27.8% and 8.42% | Potency [5]
